Here are results for three compounds from PubChem BioAssay (NCATS).

SMILES strings stand for the structures. Results filed as inconclusive are left out. Some compounds were tested as several samples or in several runs, with calls that do not always agree. Calls of active or inactive are those of the source. The call rests on the fitted dose curve; in most records, active means well fitted curve in the direction sought with a large enough effect; inconclusive means small, poorly fitted or top-dose-only effect, or another doubt; inactive means no such curve, though single readings can be large; an effect the other way counts as inactive or inconclusive.

Test [1] is described as follows: Drug repurposing screens with cells derived from glioblastoma tumor samples (AID 1345199). Further: on the % scale 0 is the no-effect control and ±100 the full control effect; nearly all actives have a fitted effect of over 40% in size. To be noted: GBM patient neurospheres viability, ATP luminescence, 48 h; at 108 µM (top of the series); tumour line B. The procedure, abridged:
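Primary testing used CD133+ neurospheres from four GBM patients, seven concentrations, 48 h exposure and ATP-based viability; confirmation added three slower-growing patient lines.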

Test [2] in a line: qHTS assay to identify inhibitors of the type 1 interferon - major histocompatibility complex class I in skeletal muscle: Counter screen cell viability and HiBit confirmation (AID 1347412). Further: potency means the concentration at half of the fitted maximal effect; nearly all actives have a fitted effect of over 60% in size. The note with it: iHSKM muscle cells + IFN-b, HiBiT or CellTiter-Glo, 24 h; HiBiT. In short, it runs like this: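 Human myoblast knock-in line, 4.0 ng/ml IFN-beta stimulation, 24 h compound treatment. Endpoints: HiBiT lytic luminescence (HLA-B level) and CellTiter Glo (ATP). Dosing 12 concentrations, 3-fold steps, 46 uM highest final.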

On to `COc1cc(CC(C)N)c(OC)cc1Br` (stereo not drawn), for which, in test [1], the activity, negative = cell killing is -15.6% (inactive).

For `CC[C@H](O)C(C[C@H](C)N(C)C)(c1ccccc1)c1ccccc1`, the activity, negative = cell killing in test [1] was -29.7% (inactive). `C[C@@H]1O[C@@H](O[C@@H]2C=C3CC[C@@H]4[C@H](CC[C@]5(C)[C@@H](c6ccc(=O)oc6)CC[C@]45O)[C@@]3(C)CC2)[C@H](O)[C@H](O)[C@H]1O`: in test [2], the Potency was 12.5 nM (active).
